In PubChem BioAssay AID686978 (National Center for Advancing Translational Sciences (NCATS), 2013):
About 64,000 (15%) of roughly 420,000 compounds were called active. Not shown: some 27% with an inconclusive outcome. The list is a sample of the results. Unmarked numbers belong to inactive results. The call rests on the fitted dose curve; in most records, active means well fitted inhibition curve with a large enough effect; inconclusive means small, poorly fitted or top-dose-only effect; inactive means flat fitted curve, though single readings scatter.

Assay: qHTS for Inhibitors of human tyrosyl-DNA phosphodiesterase 1 (TDP1): qHTS in cells in absence of CPT; further: nearly all actives have a fitted effect of over 55% in size
Conditions: DT40 Tdp1-/- hTDP1 cells, no CPT, ATP luminescence, 48 h; activity change, negative = growth inhibition: at 46.2 µM (top of the series)
How it was run: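 Growth kinetics read by CellTiter-Glo luminescence after ≥48 hr at 37 °C. Cells: DT40 Tdp1-/- stably carrying human TDP1, 400 per well, compound exposure in the absence of CPT (DMSO vehicle).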
On the % scale 0 is the no-effect control and ±100 the full control effect; potency means the concentration at half of the fitted maximal effect.

Row | Compound | activity change, negative = growth inhibition | Potency
1 | Cc1nc(-c2ccc([N+](=O)[O-])cc2)c(-c2ccccc2)o1 | -27.8% | 
2 | COCn1c(C(O)c2ccccc2)cc2ccccc21 (stereo not drawn) | 5.37% | 
3 | O=C(NCCc1c[nH]c2ccccc12)C1CCN(Cc2ccc(Br)cc2)CC1 |  | 16.4 µM (active)
4 | CCCCCCn1cc(C(=O)O)c(=O)c2cc(F)c(N3CCCCC3)cc21 | 1.32% | 
5 | CC1COc2ccccc2N1C(=O)c1cccnc1Cl (stereo not drawn) | -1.42% | 
6 | COc1ccc(Nc2nc(=O)[nH]nc2C)cc1 | -0.528% | 
7 | Cc1cc(C)n(CCNCc2c(C(=O)N3C[C@@H](C)O[C@@H](C)C3)nc3ccc(Cl)cn23)n1 | -0.569% | 
8 | C[C@H](NC(=O)[C@@H]1CCCN1C(=O)[C@@H]1CCCN1C(=O)c1ccccc1)c1ccccc1 | -23.5% | 
9 | COc1ccc(Nc2ncnc3ccc(Br)cc23)c(OC)c1 | -19.2% | 
10 | COc1ccc(-n2c(=O)c(-c3cn(C)c4ccccc34)nc3cnc(OC)nc32)cc1 | -3.92% | 
11 | Cc1ccc(C(=O)NC(C)C(c2cccs2)N2CCOCC2)cc1C (stereo not drawn) |  | 18.4 µM (active)
12 | NC(=O)c1ccc(-c2csnn2)cc1 | -0.292% | 
13 | O=C(COc1ccccc1O)NC1CCCC1 | -8.81% | 
14 | Cc1c(CCOC(=O)CC23CC4CC(CC(C)(C4)C2)C3)sc[n+]1Cc1ccc([N+](=O)[O-])cc1 |  | 18.4 µM (active)
15 | O=C(Oc1ccccc1)Oc1ccc2c(c1)oc(=O)c1ccccc12 | -12.5% | 
16 | CCCCc1nc2cc(C(=O)NCCc3cnn(C)c3)ccc2o1 | -28.5% | 
17 | O=C(CSc1nnc(-c2ccncc2)n1-c1ccccc1)Nc1ccc(Cl)c(Cl)c1 | -28.5% | 
18 | CCc1c(C)c2ccc(OC3CCCCC3=O)cc2oc1=O (stereo not drawn) | 10.1% | 
19 | C=CCNC(=O)COC(=O)c1ccccc1C(=O)N(C)C1CCCCC1 | 9.03% | 
20 | Cc1snc(SCc2c(F)cccc2Cl)c1C#N | -25.5% | 
21 | Cn1c(SCC(=O)NC2CCCCC2)nnc1-c1ccc(N)cc1 | 2.92% | 
22 | CCCC(C(=O)NC1CCCC1)N(C(=O)Cn1nnc(-c2ccc(C)o2)n1)c1cccc(O)c1 (stereo not drawn) | -11.8% | 
23 | CC(=O)OCc1cc2cc(C)ccc2[nH]c1=O | -12.6% | 
24 | CCCNC(=O)c1ccccc1NC(=O)CSCc1ccc(OC)cc1 | -8.44% | 
25 | CCN(CC(=O)NCc1ccc(Cl)cc1)C(=O)CSc1ccccc1 | -21.6% | 
26 | O=C(COc1ccc(S(=O)(=O)N2CCCC2)cc1[N+](=O)[O-])N1CCCCC1 | -19.5% | 
27 | COc1cccc(CNC(=O)Cn2c(=O)c3cccn3c3ccc(F)cc32)c1OC | 6.54% | 

Row | Compound | activity change, negative = growth inhibition | Potency
28 | Cc1c(CN2CCCCC2)c(O)n(CCO)c(=O)c1C#N | 3.18% | 
29 | CCCCNC(=O)C1(c2ccc(OC)cc2)CCOCC1 | 5.04% | 
30 | CC(C)(O)C1=C[N+](=O)CC=C1 | -3.03% | 
31 | CC(=O)Nc1ccc(S(=O)(=O)N2CCn3cccc3C2C)cc1 (stereo not drawn) | 7.81% | 
32 | O=C(NCCc1ccccc1)C(=O)NCC1OCCN1S(=O)(=O)c1cccs1 (stereo not drawn) | -12% | 
33 | CNc1cnc(-c2cc(OC)c(OC)c(OC)c2)cn1 | 10.9% | 
34 | CCO[C@H]1OC(C(=O)N2CCOCC2)=C[C@@H](c2ccc3c(c2)OCO3)[C@@H]1CCCO | 2.7% | 
35 | Cc1ccccc1Nc1scc(-c2ccc(Br)cc2)[n+]1-c1ccccc1C |  | 29.1 µM (active)
36 | O=C(COC(=O)c1ccc(S(=O)(=O)N2CCc3ccccc3C2)cc1)NC(=O)NCc1ccco1 | -28.8% | 
37 | COc1ccc(Cc2nnc(N/N=C/c3ccccc3O)[nH]c2=O)cc1OC |  | 0.0206 µM (active)
38 | CCCCN(C)c1ccc([N+](=O)[O-])cc1 | -12.2% | 
39 | O=C(CCCn1c(=O)oc2ccccc21)Nc1cccnc1 | -2.31% | 
40 | COc1ccc(CN(C)C(=O)Cc2ccsc2)c(OC)c1OC | -6.23% | 
41 | OCc1nc(CO)n(Cc2ccccc2)n1 | -1.88% | 
42 | COc1ccc(OC)c(Nc2nc(-c3ccc(O)c(O)c3)cs2)c1 |  | 1.16 µM (active)
43 | COC(=O)c1ccccc1SC1CC(=O)N(c2cccc(C)c2)C1=O (stereo not drawn) |  | 8.2 µM (active)
44 | O=C(c1ccc(Br)o1)N(c1ccccn1)C1CCCCC1 |  | 23.1 µM (active)
45 | CCOC(=O)[C@@H]1[C@H]2COc3cc(OC)ccc3[C@H]2N2C(=O)N(c3ccc(F)cc3)C(=O)[C@]12C | -18.1% | 
46 | CCOC(=O)c1cc2n(c1N)-c1ccccc1C2=O | -18.9% | 
47 | C=CCn1c(=O)n(C)c2c(=O)n(C)c(=O)n(C)c21 | -9.27% | 
48 | CCc1nn(CC(=O)Nc2cccc(C)c2C)c(=O)c2cc3sccc3n12 | -9.08% | 
49 | Cc1nc2ccc(C(=O)N(C)CC3CCCN(CCc4ccc(Cl)cc4)C3)cc2[nH]1 (stereo not drawn) | 5.16% | 
50 | CC(C)CCOc1ccc(C(=O)Nc2cc(S(=O)(=O)N3CCOCC3)ccc2N2CCOCC2)cc1 |  | 5.8 µM (active)
51 | CCCn1nnnc1NCc1ccc(OC)cc1 | 2.5% | 
52 | COc1ccc(N2CCN(CCCNC(=O)C3CCN(S(=O)(=O)N4CCOCC4)CC3)CC2)cc1 | -21.8% | 
53 | COC(=O)c1ccc(NC(=O)c2cc(Cl)ccc2OC)cc1 | 16.5% | 
